Reference: PubChem BioAssay AID1159580 (chemical genetic matrix, 2015)
Values joined by “and” are separate entries in the source; they are usually repeats but may differ in a detail not shown here. Equal values may be shown once. About 2,000 (36%) of roughly 5,500 compounds were called active. Not shown: some 18% with an inconclusive outcome. Rule as the data show it: active = normalized growth mostly below about 0.91 (no sharp cut-off); inconclusive = no clear call, values can overlap the other calls; inactive = mostly above about 0.92. The list shows a part of the results.

Assay: chemical genetic growth profiling, strain panel (AID 1159580);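 also: tested at 20 µM; growth read once vehicle control cultures reached saturation at 30 °C; 1 = growth at the plate median or of vehicle wells; lower values mean less growth of the strain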
Conditions: growth OD

Measured: normalized growth

C=CCc1ccccc1OCC(O)CNC(C)C (stereo unspecified)
inactive: S. cerevisiae deletion strains, locus YJR066W, strain TOR1, hits give low values 0.924 | S. cerevisiae deletion strains, locus YJR075W, strain HOC1, hits give low values 1.01 and 1 | S. cerevisiae deletion strains, locus YKL009W, strain mrt4, hits give low values 1 | S. cerevisiae deletion strains, locus YKL068W, hits give low values 1.01 | S. cerevisiae deletion strains, locus YKL085W, strain MDH1 (second series), hits give low values 1.01 | S. cerevisiae deletion strains, locus YKL085W, strain MDH1, hits give low values 1.01 | S. cerevisiae deletion strains, locus YKL160W, strain elf1, hits give low values 1 | S. cerevisiae deletion strains, locus YKL190W, strain CNB1, hits give low values 1 | S. cerevisiae deletion strains, locus YKR001C, strain vps1, hits give low values 1.03 | S. cerevisiae deletion strains, locus YKR026C, strain gcn3, hits give low values 0.988 | S. cerevisiae deletion strains, locus YKR091W, strain srl3, hits give low values 0.997 | S. cerevisiae deletion strains, locus YLL001W, strain dnm1, hits give low values 1.01 | S. cerevisiae deletion strains, locus YLL026W, hits give low values 0.991 | S. cerevisiae deletion strains, locus YLL041C, strain sdh2, hits give low values 0.992 | S. cerevisiae deletion strains, locus YLR027C, strain aat2, hits give low values 0.99 | S. cerevisiae deletion strains, locus YLR039C, strain RIC1, hits give low values 1.06 | S. cerevisiae deletion strains, locus YLR058C, strain SHM2, hits give low values 1.01 | S. cerevisiae deletion strains, locus YLR102C, strain apc9, hits give low values 1.01 | S. cerevisiae deletion strains, locus YLR113W, strain HOG1, hits give low values 0.983 | S. cerevisiae deletion strains, locus YLR221C, strain rsa3, hits give low values 0.992 | S. cerevisiae deletion strains, locus YLR258W, strain gsy2, hits give low values 0.99 | S. cerevisiae deletion strains, locus YLR262C, strain YPT6 (second series), hits give low values 1.02 | S. cerevisiae deletion strains, locus YLR262C, strain YPT6, hits give low values 1.06 | S. cerevisiae deletion strains, locus YLR268W, strain sec22, hits give low values 1.03 | S. cerevisiae deletion strains, locus YLR320W, strain mms22, hits give low values 0.994 | S. cerevisiae deletion strains, locus YLR330W, strain CHS5, hits give low values 0.988 | S. cerevisiae deletion strains, locus YLR342W, strain FKS1 (second series), hits give low values 0.974 | S. cerevisiae deletion strains, locus YLR342W, strain FKS1, hits give low values 0.995 | S. cerevisiae deletion strains, locus YLR357W, strain rsc2, hits give low values 0.967 | S. cerevisiae deletion strains, locus YLR370C, strain arc18, hits give low values 1.01 | S. cerevisiae deletion strains, locus YLR371W, strain rom2, hits give low values 1.01 | S. cerevisiae deletion strains, locus YLR384C, strain iki3, hits give low values 0.997 | S. cerevisiae deletion strains, locus YLR418C, strain cdc73, hits give low values 1.04 | S. cerevisiae deletion strains, locus YML016C, strain PPZ1, hits give low values 1 | S. cerevisiae deletion strains, locus YML032C, strain rad52, hits give low values 1.01 | S. cerevisiae deletion strains, locus YML120C, strain ndi1, hits give low values 0.994 | S. cerevisiae deletion strains, locus YML124C, strain tub3, hits give low values 1.01 | S. cerevisiae deletion strains, locus YMR058W, strain fet3, hits give low values 1 | S. cerevisiae deletion strains, locus YMR078C, strain ctf18, hits give low values 1.01 | S. cerevisiae deletion strains, locus YMR125W, strain sto1, hits give low values 0.993 | S. cerevisiae deletion strains, locus YMR129W, hits give low values 1 | S. cerevisiae deletion strains, locus YMR205C, strain PFK2, hits give low values 0.98 | S. cerevisiae deletion strains, locus YMR223W, strain ubp8, hits give low values 1 | S. cerevisiae deletion strains, locus YMR231W, strain pep5, hits give low values 0.995 | S. cerevisiae deletion strains, locus YMR263W, strain SAP30, hits give low values 1.01 | S. cerevisiae deletion strains, locus YMR307W, strain GAS1, hits give low values 1.02 | S. cerevisiae deletion strains, locus YNL067W, strain RPL9B, hits give low values 1.01 | S. cerevisiae deletion strains, locus YNL071W, strain lat1, hits give low values 1 | S. cerevisiae deletion strains, locus YNL128W, strain TEP1, hits give low values 1.01 and 0.998 | S. cerevisiae deletion strains, locus YNL153C, strain GIM3, hits give low values 1 | S. cerevisiae deletion strains, locus YNL175C, strain NOP13, hits give low values 0.973 | S. cerevisiae deletion strains, locus YNL183C, strain NPR1, hits give low values 0.924 | S. cerevisiae deletion strains, locus YNL209W, strain ssb2, hits give low values 1.01 | S. cerevisiae deletion strains, locus YNL224C, strain SQS1, hits give low values 0.972 | S. cerevisiae deletion strains, locus YNL233W, strain BNI4, hits give low values 0.982 | S. cerevisiae deletion strains, locus YNL248C, strain rpa49, hits give low values 1.01 | S. cerevisiae deletion strains, locus YNL250W, strain rad50, hits give low values 1.01 | S. cerevisiae deletion strains, locus YNL271C, strain bni1, hits give low values 1.01 | S. cerevisiae deletion strains, locus YNL298W, strain CLA4, hits give low values 1.02 | S. cerevisiae deletion strains, locus YNL307C, strain MCK1, hits give low values 1.03 | S. cerevisiae deletion strains, locus YNL322C, strain KRE1 (second series), hits give low values 0.991 | S. cerevisiae deletion strains, locus YNL322C, strain KRE1, hits give low values 1 | S. cerevisiae deletion strains, locus YNR049C, strain mso1, hits give low values 0.988 | S. cerevisiae deletion strains, locus YNR052C, strain pop2, hits give low values 1.01 | S. cerevisiae deletion strains, locus YOL006C, strain TOP1, hits give low values 1.05 | S. cerevisiae deletion strains, locus YOL012C, strain htz1 0.911 | S. cerevisiae deletion strains, locus YOL147C, strain pex11, hits give low values 1.01 | S. cerevisiae deletion strains, locus YOR001W, strain rrp6, hits give low values 0.997 | S. cerevisiae deletion strains, locus YOR061W, strain CKA2, hits give low values 1.01 | S. cerevisiae deletion strains, locus YOR069W, strain VPS5, hits give low values 1.01 | S. cerevisiae deletion strains, locus YOR070C, strain gyp1, hits give low values 0.997 | S. cerevisiae deletion strains, locus YOR080W, strain dia2, hits give low values 0.993 | S. cerevisiae deletion strains, locus YOR083W, strain WHI5 (second series), hits give low values 0.978 | S. cerevisiae deletion strains, locus YOR083W, strain WHI5, hits give low values 1.01 | S. cerevisiae deletion strains, locus YOR106W, strain vam3, hits give low values 1.05 | S. cerevisiae deletion strains, locus YOR136W, strain idh2, hits give low values 1 | S. cerevisiae deletion strains, locus YOR144C, strain elg1, hits give low values 1 | S. cerevisiae deletion strains, locus YOR184W, strain ser1, hits give low values 1.03 | S. cerevisiae deletion strains, locus YOR231W, strain MKK1, hits give low values 0.983 | S. cerevisiae deletion strains, locus YOR265W, strain rbl2, hits give low values 1 | S. cerevisiae deletion strains, locus YOR270C, strain vph1, hits give low values 1.07 | S. cerevisiae deletion strains, locus YOR290C, strain snf2, hits give low values 0.923 | S. cerevisiae deletion strains, locus YOR316C, strain cot1, hits give low values 1.01 | S. cerevisiae deletion strains, locus YPL051W, strain arl3, hits give low values 1.01 | S. cerevisiae deletion strains, locus YPL055C, strain LGE1, hits give low values 1 | S. cerevisiae deletion strains, locus YPL078C, strain atp4, hits give low values 1.01 | S. cerevisiae deletion strains, locus YPL106C, strain sse1, hits give low values 0.987 | S. cerevisiae deletion strains, locus YPL240C, strain hsp82, hits give low values 1.01 | S. cerevisiae deletion strains, locus YPL241C, strain CIN2, hits give low values 0.997 | S. cerevisiae deletion strains, locus YPL256C, strain CLN2, hits give low values 0.981 | S. cerevisiae deletion strains, locus YPR119W, strain clb2, hits give low values 1.01 | S. cerevisiae deletion strains, locus YPR141C, strain kar3, hits give low values 1.02 | S. cerevisiae deletion strains, locus YPR163C, strain tif3, hits give low values 1.01 | S. cerevisiae deletion strains, locus YPR167C, strain met16, hits give low values 1.01 | S. cerevisiae deletion strains, strain wtn01, hits give low values 1.01 | S. cerevisiae strains, strain wild type, hits give low values 1
